The record followed here is PubChem BioAssay AID1671188 (National Center for Advancing Translational Sciences (NCATS), 2021).

Hit rate of the full screen: of about 100,000 compounds, about 250 (0.25%) were called active. Not shown: some 7% with an inconclusive outcome. What follows is part of a selection rich in actives, with near analogues and random picks from the rest. Values without a mark were called inactive. Calls follow the shape of the dose curve; as a rule, active = well fitted inhibition curve with a large enough effect; inconclusive = small, poorly fitted or top-dose-only effect; inactive = flat fitted curve, though single readings scatter.
% is scaled to controls: 0 for no effect and ±100 for the full control effect; potency is read from the fitted curve at half-maximal effect.

Chain of Alanine aminotransferase 2 (Homo sapiens) (Q8TD30 whole entry, looked up): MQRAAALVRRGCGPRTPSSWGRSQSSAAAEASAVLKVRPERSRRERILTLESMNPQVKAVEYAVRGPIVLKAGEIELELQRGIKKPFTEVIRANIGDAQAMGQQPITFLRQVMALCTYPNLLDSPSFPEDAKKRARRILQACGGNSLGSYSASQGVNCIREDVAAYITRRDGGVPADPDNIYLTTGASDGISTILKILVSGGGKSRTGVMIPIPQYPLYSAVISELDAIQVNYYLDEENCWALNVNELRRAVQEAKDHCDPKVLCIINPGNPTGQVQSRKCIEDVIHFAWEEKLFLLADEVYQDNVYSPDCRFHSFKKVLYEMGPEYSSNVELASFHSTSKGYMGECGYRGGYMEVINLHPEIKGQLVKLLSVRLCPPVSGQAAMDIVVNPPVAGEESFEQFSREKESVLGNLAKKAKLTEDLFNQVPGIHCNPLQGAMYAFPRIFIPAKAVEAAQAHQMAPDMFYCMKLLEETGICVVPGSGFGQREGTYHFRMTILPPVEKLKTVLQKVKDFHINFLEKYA

The test deals with Alanine aminotransferase 2 (Homo sapiens) (UniProt Q8TD30). Put plainly: Primary qHTS assay for inhibitors of Glutamate pyruvate transaminase 2 (GPT2). Also: nearly all actives have a fitted effect of over 60% in size. Particulars: Recombinant GPT2, coupled pyruvate oxidase/HRP Amplex Red fluorescence; series mostly up to 57.7 µM; activity change, negative = inhibition: at the top concentration. How it is done:
Assay Provider: Zhenghe John Wang Ph.D.
Case Western Reserve University, Cleveland OH
Glutamate pyruvate transaminase 2 (GPT2) catalyzes the reversible transamination of glutamate and pyruvate to provide a-ketoglutarate and alanine. We have optimized an assay for GPT2 enzymatic activity that couples pyruvate formation to detection of fluorescence using an established pyruvate oxidase/horseradish peroxidase / Amplex Red system.
Screening conditions were 250uM a-KG, 2mM L-alanine, and 10ng/uL GPT2 in […] of solution; 10uL of Amplex reaction mix (outlined below) were added so that final concentrations of Amplex reagents in 50uL were 0.2mM ThPP, 0.2U/mL PO and HRP, and 50uM Amplex.
NOTE: The volume of GPT2 in the system depends on the activity of it. The activity is different every batch. You need to test the activity before the assay. For full plate assay with automation, plate 20uL of GPT2 buffer to pin into, then add 10uL of GPT2 dilution followed immediately by 10uL of substrate dilution. 2 Columns of the plate were devoted to GPT2 buffer ([…] PH7.5, 0.0001% Tween) + 50uM AOA (known GPT2 inhibitor) to serve as a positive control. Complete the assay as normal. Amplex-red buffer: […] PH7.5, 1 mM EDTA, 1 mM MgCl2.
1. Combine a-KG and L-alanine at desired concentrations and incubate for at least 10 minutes at 37C. Stocks of L-alanine and a-KG are diluted in distilled water. However, the stocks were diluted in GPT2 buffer for the assay.
2. Prepare GPT2 dilution at the desired concentration in GPT2 buffer.
3. Plate 40uL of GPT2 dilution with 40uL of substrate dilution and let incubate for 30 minutes at room temperature.
4. Add 20uL of Amplex reaction mix prepared as follows: 1.5uL 200U/mL Horseradish Peroxidase, 200mM Thiamine Pyrophosphate, 200U/mL Pyruvate Oxidase; 7.5uL 10mM Amplex Red; 288uL Amplex Buffer.
5. Incubate for 30 minutes at room temperature in the dark, then image using AM_Amplex_Fluorescence on plate reader nearest the window.
`COCCN1C(=O)CCC2(CNC(=O)c3ccncc3)CCC=C12` (centres undefined): the result was inactive. Regarding `O=C(NCc1ccc(Cl)nc1)c1ccn2cncc2c1`, the activity change, negative = inhibition was 0.404% [at 88.5 µM]. Regarding `CC[C@@H]1Cc2cc(O)ccc2C2=C1c1ccc(O)cc1C[C@H]2CC`, the Potency was 11.2 µM (active). Regarding `CC1(C(=O)N2CCN(c3ccccn3)CC2)CCCc2cnc(Nc3cccnc3)nc21` (centres undefined), the result was inactive. In the case of `Cc1ccccc1CN1CCc2ncc(C(=O)NCCOc3ccccc3)n2CC1`, the outcome was inactive.

On to `Cc1ccc(C(=O)N2C[C@@H](Oc3ccccc3)C[C@H]2C(=O)N2CCCC2)cn1`, for which the result was inactive.

As for `Cc1cc(Cl)ccc1S(=O)(=O)N1CCn2c(nn(CC3CC3)c2=O)C1`, the result was inactive. Consider `CC(NC(=O)c1ccc(C(C)(C)C)cc1)C(=O)N1CCN(c2ccccn2)CC1` (centres undefined), for which the “activity change, negative = inhibition” value is -5.47%. Still for that read-out and setting: the value for `COc1cccc(-c2ccc(C(=O)N3CCC(NC(=O)c4ccccc4OC)CC3)cc2)c1` was -18.1%. Same read-out and setting: the value for `COc1ccc(C(=O)N(C)Cc2ccc(F)cc2)cc1` was 0.769% [at 88.5 µM]; that for `Cn1nccc1-c1cccc(-c2nc(N3CCOCC3)n(C)n2)c1` was -1.34%.

Turning to `O=C(C1CCCN(Cc2cccc(-c3ccc(F)cc3F)c2)C1)N1CCCCC1` (centres undefined), the “activity change, negative = inhibition” value is -2.29%.

As to `C#CCN(Cc1nc(-c2cc(OC)ccc2F)oc1C)C1CCCCC1`, the result was inactive.

In the case of `COc1ccccc1CN1CC[C@@H](CO)N(C)c2ncccc2C1`, the outcome was inactive. Regarding `Cc1ccc(Nc2ccnc(N3CCC(C(=O)Nc4ccccc4F)CC3)n2)cc1`, the result was inactive. With `C#CCNC(=O)c1cn2cc(-c3ccccc3)sc2n1`, the “outcome” value is “inactive [at 88.5 µM]”. Consider `NC1(C(=O)NCCC2CCCN(Cc3ccc4occc4c3)C2)CC1` (centres undefined), for which the “activity change, negative = inhibition” value is -9.89%. Same read-out and setting: with `O=C(NCCc1ccccc1)C1CN(C2CCCCC2)C(=O)N1` (centres undefined) the figure was 2.65% [at 88.5 µM]. With `CCC(=O)Nc1cc(-c2ccccn2)nn1-c1ccccc1`, the outcome was inactive. As for `CC(C)NC(=O)N1Cc2[nH]cnc2C[C@H]1c1nc(-c2ccc3c(c2)OCO3)no1`, the “outcome” value is “inactive [at 88.5 µM]”. As to `CN1CCC(N2CCC[C@H]2c2nc(-c3ccc(OC4CCCCC4)nc3)no2)CC1`, the “activity change, negative = inhibition” value is 1.89% [at 88.5 µM]. Same read-out and setting: with `Cc1ccc(CN2CCC3(CC2)CN(C2CCC2)CC3CO)o1` (centres undefined) the figure was 1.81%. Take `O=C(NCc1cccc(Cl)c1)c1ccc2nnc(Cc3ccc(Cl)cc3)n2c1`: the “activity change, negative = inhibition” value is 1.38%. With `Cc1ccccc1CN1CCCn2nc(C)c(-c3cccnc3N3CCOCC3)c21`, the “outcome” value was “inactive [at 88.5 µM]”. As to `COC(=O)[C@@H]1Cc2ncn(Cc3ccc(Cl)cc3)c2CN1Cc1ccc(N(C)C)cc1`, the “activity change, negative = inhibition” value was 2.35%. For the molecule `CN(C)[C@H]1CCCCN(CC2CCC(N)CC2)C1` (some centres undefined), the “activity change, negative = inhibition” value was 2.48%. Regarding `Cc1ccc(NC(=O)C2CCc3nnc(C4CCN(C(=O)NC(C)(C)C)CC4)n32)cc1` (centres undefined), the result was inactive. Take `COc1ccc(-c2cc(-c3cccc4[nH]ncc34)cn3cncc23)cn1`: the “activity change, negative = inhibition” value was -3.99% [at 88.5 µM].

On to `O=C(NCCc1ccccc1F)c1cn2cc(-c3cccc(C(F)(F)F)c3)sc2n1`, for which the result was inactive. As for `Cc1cc2ncc(C(=O)NCC3CC3)cn2n1`, the result was inactive. The same measure, in the same setting: with `O=C1NCCCCCCN(C(=O)c2cccs2)[C@H]2C[C@H](c3nc(Cc4ccccc4)no3)C[C@@H]12` the entry was “inactive”; with `O=C1NC2(Cc3ccccc31)CN(Cc1ccc(F)cc1)C2`, “inactive [at 88.5 µM]”. Take `CCCN(C)c1nccnc1OC1CCN(C(=O)c2ccnn2C)C1` (centres undefined): the “activity change, negative = inhibition” value was 2.99%. Turning to `O=C(NC1CCN(C(=O)c2ccc(-c3cncnc3)cc2)CC1)c1ccccn1`, the “activity change, negative = inhibition” value was 4%. On to `Cc1cc(N)n(CC(=O)N[C@@H]2COCC[C@H]2Oc2ccc(C(N)=O)cc2)n1`, for which the “activity change, negative = inhibition” value was 2.4%. Consider `Cc1cc2nc3n(c(=O)c2n1CC(=O)Nc1ccc2c(c1)OCO2)CCCCC3`, for which the result was inactive. Take `CC[C@H]1CN(C(=O)NC(C)C)CC[C@H]1CC(=O)Nc1ccccc1`: the “outcome” value was “inactive [at 88.5 µM]”. Turning to `COc1ccc(C(=O)N2C[C@@H](Oc3cccnc3)C[C@H]2C(=O)N2CCOCC2)cc1`, the result was inactive. For the molecule `CC(=O)N1CC2(CCN(Cc3cccnc3)CC2)Cc2ccccc21`, the result was inactive. For `CCOC(=O)C(C)Oc1cccn2c(=O)c(-c3cc(C)n(-c4cccc(F)c4)n3)c(C)nc12` (centres undefined), the result was inactive.

For `CN1c2cc(C(=O)NCc3ccccc3Br)ccc2C(=O)N2CCCCC21` (centres undefined), the result was inactive. Same read-out and setting: the value for `CC(C)Cn1c(=O)c(C(=O)N2CCN([S+](=O)([O-])c3cccc(C(F)(F)F)c3)CC2)nc2cccnc21` was “inactive”; that for `O=C(NCC1CCCO1)c1csc(N2CCN(c3ccccc3F)CC2)n1` (centres undefined) was “inactive”.

For the molecule `FC(F)(F)c1ccc(CN2CCn3c(nnc3-c3ccccc3)C2)cc1`, the “activity change, negative = inhibition” value is -4.47%. Still for that read-out and setting: the value for `O=C(C1CCC1)N1CCC(n2cnnc2C2CC2)CC1` was -0.859%; that for `COc1cc2c(cc1CN1C[C@H]3CC[C@@H]1CN(C(=O)c1cnccn1)C3)CCC2` was -13.2%. As to `O=C(c1cncc(Br)c1)N1CCC(Cc2nc(C3CCOCC3)no2)CC1`, the outcome was inactive.

Turning to `Cc1ccc(C(=O)N2CCCC(c3nc(-c4ccccc4)no3)CCNC(=O)CC2)cn1` (centres undefined), the “activity change, negative = inhibition” value is -3.36%. On the same count and under the same terms, with `Cc1ccccc1-c1cn(C)c(=O)n2cc(CNc3ccccc3)nc12` the figure was 0.941% [at 88.5 µM].
